Data reported in the supplement of paper PMC8291772.
± gives the standard error. In all, about 1,300 sequences were measured (“fluorescence a.u.”: median about 38, highest 2% from about 280 on). Shown is part of a subset that was picked to be rich in the highest values.

What follows are sequences tested against terminal deoxynucleotidyl transferase (calf thymus) (UniProt P06526) (assay: TdT poly-dT extension signal (Cy3 hybridisation fluorescence, uncapped minus capped) (fluorescence a.u.); higher = more efficient initiation of TdT extension). Conditions: initiator chemistry: L-DNA (mirror-image), free 5'-OH (3'-tethered via HEG linker).
Protocol: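 All mono- to pentamer D-DNA or L-DNA initiators were made by forward (3'->5') photolithographic in situ synthesis on glass on a hexaethylene glycol linker, leaving a free 5'-OH. Each was made in uncapped and DMTr-dT-capped versions, about 11 replicates each. Arrays were extended with calf thymus TdT (0.2 U/uL), 100 uM dTTP and 0.25 mM CoCl2 for 120 min at 37 C, hybridised with an rA18-Cy3 probe and scanned at 532 nm. The value is the mean uncapped minus the mean capped signal. IDs read 5'->3'. L-DNA is mirror-image; D-DNA 5'-OH initiators were below LOD (no extension).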

terminal deoxynucleotidyl transferase (calf thymus), sequence (P06526 whole entry): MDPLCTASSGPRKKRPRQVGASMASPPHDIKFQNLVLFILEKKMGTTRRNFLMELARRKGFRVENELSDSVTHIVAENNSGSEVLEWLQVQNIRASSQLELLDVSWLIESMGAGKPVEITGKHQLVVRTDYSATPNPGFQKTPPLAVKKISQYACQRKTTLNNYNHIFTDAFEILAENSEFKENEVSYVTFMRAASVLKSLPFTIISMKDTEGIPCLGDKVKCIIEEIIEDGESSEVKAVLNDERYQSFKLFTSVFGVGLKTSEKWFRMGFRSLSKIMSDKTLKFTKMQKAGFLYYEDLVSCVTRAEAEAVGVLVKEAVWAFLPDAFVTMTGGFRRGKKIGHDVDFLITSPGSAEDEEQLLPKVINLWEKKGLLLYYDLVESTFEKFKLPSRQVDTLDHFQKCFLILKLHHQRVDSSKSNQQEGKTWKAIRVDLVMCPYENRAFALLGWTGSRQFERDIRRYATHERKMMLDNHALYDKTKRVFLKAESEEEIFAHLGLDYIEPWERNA

Row | Sequence | TdT poly-dT extension signal
1 | ACAGT | 65.8 ± 8.1
2 | GTACC | 143 ± 13
3 | TTTTA | 302 ± 24
4 | CGAGC | 65 ± 6.4
5 | TTACA | 344 ± 20
6 | TTTGG | 350 ± 26
7 | CTTGC | 107 ± 7.2
8 | CTAGT | 157 ± 12
9 | CTTAT | 106 ± 7.6
10 | TTGAC | 338 ± 26
11 | ACTTT | 70.7 ± 5.3
12 | CAGTG | 49.3 ± 7.1
13 | TATC | 171 ± 12
14 | GTAAC | 191 ± 15
15 | CTCCT | 111 ± 9.1
16 | TTAGC | 308 ± 15
17 | TGTCA | 114 ± 7.2
18 | GACGC | 93 ± 9.5
19 | CTACT | 152 ± 15
20 | TTAGT | 368 ± 28
21 | CTTCG | 133 ± 16
22 | GTATT | 158 ± 10
23 | ATATC | 192 ± 14
24 | GTCCT | 117 ± 9.6

Row | Sequence | TdT poly-dT extension signal
25 | ATACA | 204 ± 18
26 | TTGAA | 339 ± 42
27 | CGCGA | 66.2 ± 6
28 | TTCA | 275 ± 22
29 | GTCTT | 128 ± 8
30 | TGCAC | 141 ± 11
31 | TTCGC | 323 ± 18
32 | TTTTG | 293 ± 38
33 | ATAAA | 276 ± 19
34 | GTTGT | 139 ± 8.7
35 | TTTGA | 320 ± 26
36 | CAGAG | 71.3 ± 6.3
37 | TTCTG | 320 ± 24
38 | TTAG | 308 ± 27
39 | TTTGT | 311 ± 21
40 | CCTGG | 79.5 ± 7.8
41 | TTTAG | 345 ± 24
42 | CTTAA | 181 ± 12
43 | CTCGA | 135 ± 12
44 | ATAAT | 246 ± 19
45 | TAGGA | 123 ± 9.3
46 | ACGAA | 76.9 ± 4.9
47 | ATGGC | 127 ± 8.4
48 | TTAC | 275 ± 24

Row | Sequence | TdT poly-dT extension signal
49 | AACGG | 77.3 ± 5.7
50 | ACCA | 87.8 ± 9.2
51 | ACTGG | 71.1 ± 8.8
52 | ACTCA | 79.4 ± 8.6
53 | TGCGA | 157 ± 7.9
54 | TTAAG | 495 ± 38
55 | GTCA | 95.9 ± 6.2
56 | CTACC | 127 ± 19
57 | ATAAG | 229 ± 14
58 | TCCCC | 175 ± 17
59 | TCTCC | 117 ± 8.4
60 | TTAAA | 563 ± 39
61 | TCTCT | 347 ± 200
62 | TCGAA | 187 ± 8.6
63 | TTTAA | 392 ± 18
64 | GTGAG | 160 ± 13
65 | TTGGG | 335 ± 18
66 | ACAAC | 92.6 ± 6.6
67 | TTTCG | 286 ± 22
68 | TTCAA | 388 ± 29
69 | TAAAC | 191 ± 19
70 | CGTTT | 51.4 ± 5
71 | TTGGA | 284 ± 17
72 | CTTT | 127 ± 17

Row | Sequence | TdT poly-dT extension signal
73 | ATTAG | 195 ± 19
74 | TTACG | 380 ± 28
75 | TTCCA | 299 ± 18
76 | GTAG | 159 ± 11
77 | GTAGA | 191 ± 19
78 | GTAGG | 181 ± 10
79 | ATATG | 192 ± 15
80 | CGGTC | 31.7 ± 5.1
81 | CTAAT | 206 ± 15
82 | TCTCA | 199 ± 18
83 | TTTGC | 271 ± 19
84 | CTCGG | 158 ± 9.7
85 | GTGGG | 172 ± 9.4
86 | TAAAT | 192 ± 18
87 | ACCG | 78.2 ± 8
88 | ATGCC | 109 ± 15
89 | CTATC | 168 ± 13
90 | TTCTT | 311 ± 24
91 | GTTAC | 130 ± 11
92 | TTGAG | 317 ± 33
93 | ACGCG | 70.6 ± 6.6
94 | TTCAT | 372 ± 18
95 | TACTG | 153 ± 14
96 | CTAGA | 170 ± 11

Row | Sequence | TdT poly-dT extension signal
97 | CTAAA | 224 ± 15
98 | TTCCC | 358 ± 31
99 | TTATG | 340 ± 26
100 | TCGAT | 152 ± 12
101 | ATGCT | 116 ± 7.5
102 | CTCAT | 130 ± 12
103 | GTGTT | 100 ± 8.2
104 | CACCG | 74.4 ± 8.1
105 | TTAAT | 491 ± 32
106 | TTTTC | 242 ± 27
107 | CCAC | 93 ± 7.6
108 | GTAA | 143 ± 13
109 | TTCGT | 330 ± 27
110 | TGAGC | 147 ± 8.6
111 | CTAAG | 215 ± 13
112 | GAACC | 55.9 ± 8.8
113 | ATAGC | 182 ± 14
114 | AATA | 106 ± 9.7
115 | CTCAG | 173 ± 11
116 | ATTGT | 167 ± 9.2
117 | CTGGT | 116 ± 6.9
118 | GTCTG | 128 ± 7.3
119 | ATCCA | 153 ± 10
120 | GTTGG | 144 ± 11

Row | Sequence | TdT poly-dT extension signal
121 | TAGCC | 105 ± 7.2
122 | GCCGC | 93.5 ± 6.3
123 | AACTT | 58.3 ± 8.9
124 | CTCAA | 147 ± 10
125 | CTTTA | 106 ± 9.8
126 | CTCGT | 115 ± 9
127 | TCTC | 128 ± 17
128 | TTGT | 258 ± 19
129 | CTATA | 170 ± 13
130 | GCCTG | 90.6 ± 8.8
131 | AATG | 74.3 ± 5.6
132 | TATCA | 160 ± 12
133 | GTGAT | 121 ± 12
134 | CTCGC | 146 ± 15
135 | ATCGT | 189 ± 13
136 | TTAGA | 396 ± 35
137 | GGTTA | 50.7 ± 4.8
138 | CCTA | 84.4 ± 13
139 | CTAA | 170 ± 12
140 | CCTAA | 98.7 ± 6
141 | TTGAT | 314 ± 27
142 | ATACG | 188 ± 13
143 | ATCAT | 172 ± 14
144 | CTTTG | 141 ± 13

Row | Sequence | TdT poly-dT extension signal
145 | TTCG | 284 ± 31
146 | ATCTG | 143 ± 16
147 | TTTC | 280 ± 19
148 | AGCAA | 61.2 ± 5.3
149 | GTACT | 137 ± 10
150 | ATCAA | 236 ± 13
151 | CTTAC | 153 ± 14
152 | TTCCG | 388 ± 25
153 | TTCGA | 367 ± 21
154 | TGCC | 126 ± 14
155 | GCACG | 87 ± 5.5
156 | AGTA | 44.2 ± 4.4
157 | GTTTA | 123 ± 9.7
158 | TTTT | 223 ± 25
159 | ATGAT | 150 ± 9.9
160 | TTATA | 384 ± 22
161 | CTGGG | 141 ± 8.5
162 | ACCCG | 76.1 ± 6.5
163 | ATTGG | 180 ± 13
164 | ATCAC | 188 ± 16
165 | GTCGG | 178 ± 14
166 | TTTA | 271 ± 29
167 | AAAGC | 67 ± 7.7
168 | TTCT | 243 ± 31

Row | Sequence | TdT poly-dT extension signal
169 | GTCCG | 147 ± 12
170 | ACGTC | 47.1 ± 4.9
171 | GCTGA | 75.3 ± 5.4
172 | GTAT | 140 ± 12
173 | GAGTT | 40.6 ± 5.8
174 | CGACA | 68.1 ± 4.9
175 | TTGG | 274 ± 21
176 | GTCGC | 137 ± 12
177 | TTCC | 293 ± 17
178 | TTCGG | 347 ± 20
179 | GTCCA | 122 ± 10
180 | TTCTA | 312 ± 31
181 | ATCGA | 206 ± 17
182 | CCAAG | 120 ± 9.5
183 | TGCGC | 154 ± 12
184 | TTCAC | 371 ± 39
185 | TTCAG | 356 ± 32
186 | AGCGC | 57.8 ± 6.1
187 | GTACG | 158 ± 12
188 | GAGGT | 55.2 ± 5.3
189 | TACGA | 194 ± 14
190 | GTGAC | 144 ± 9
191 | GATGC | 82.1 ± 9.4
192 | ACCCA | 77.1 ± 11

Row | Sequence | TdT poly-dT extension signal
193 | TTCCT | 286 ± 28
194 | GAGTG | 61 ± 6.3
195 | TTATC | 325 ± 29
196 | GTTAA | 194 ± 15
197 | TATAT | 197 ± 14
198 | TTGA | 270 ± 19
199 | CTCTA | 130 ± 12
200 | AGTGT | 44.6 ± 5.9
201 | CTAGC | 134 ± 8.7
202 | AATTG | 77.2 ± 7
203 | CATGG | 80 ± 9.5
204 | ATATT | 201 ± 13
205 | TGTA | 126 ± 10
206 | TCCG | 221 ± 19
207 | TTAT | 340 ± 30
208 | GGGCG | 83.8 ± 6.6
209 | GTCAC | 153 ± 10
210 | TATCC | 138 ± 13
211 | GACCT | 77.6 ± 11
212 | TTTAC | 344 ± 22
213 | TTACC | 393 ± 30
214 | TACA | 178 ± 8
215 | GTAGT | 130 ± 11
216 | CTCCG | 127 ± 11

Row | Sequence | TdT poly-dT extension signal
217 | TTACT | 396 ± 14
218 | AGTGA | 57.2 ± 5.7
219 | ATGAA | 175 ± 12
220 | TCATT | 134 ± 15
221 | CTCG | 124 ± 17
222 | CTATG | 161 ± 12
223 | TTAA | 347 ± 25
224 | AAAAG | 101 ± 8.9
225 | TTTCC | 270 ± 21
226 | ACCAT | 97.4 ± 8.9
227 | CCGGA | 78.7 ± 10
228 | CCACT | 90 ± 7.8
229 | GTCAG | 161 ± 18
230 | GACTG | 85.6 ± 6.6
231 | GACGG | 117 ± 18
232 | TTTCA | 281 ± 27
233 | TTTTT | 282 ± 18
234 | TAAG | 161 ± 15
235 | TTATT | 381 ± 16
236 | TCCCG | 199 ± 19
237 | CCGGG | 82.9 ± 7.7
238 | TTTAT | 331 ± 24
239 | GTTTT | 125 ± 8.3
240 | ATCCC | 147 ± 16

Row | Sequence | TdT poly-dT extension signal
241 | TCTGA | 172 ± 12
242 | CTAAC | 201 ± 14
243 | ATTAT | 152 ± 14
244 | GCGGC | 73.3 ± 6.8
245 | GTGAA | 142 ± 17
246 | ATAGG | 198 ± 12
247 | GTAAA | 239 ± 15
248 | CTGAG | 130 ± 11
249 | TTAGG | 444 ± 29
250 | GGAAG | 82.2 ± 8.3
251 | ATATA | 192 ± 12
252 | CTTCA | 130 ± 11
253 | GGATC | 67.1 ± 5.8
254 | TTTG | 264 ± 15
255 | CTCTT | 122 ± 10
256 | GGGTG | 69.1 ± 4.3
257 | GTACA | 152 ± 8.5
258 | CTAGG | 182 ± 8.8
259 | TTAAC | 377 ± 27
260 | GGCGC | 77.7 ± 6.3
